# Data as given in PubChem BioAssay (Tox21).
# Records with an inconclusive call do not appear. A call without a number means that no potency is given here. Calls of active or inactive are those of the source. Unless noted, the call rests on the fitted dose curve; in most records, active means well fitted curve in the direction sought with a large enough effect in the repeat runs; inconclusive means weak or mixed curves; inactive means no such curve, though single readings can be large; an effect the other way counts as inactive or inconclusive.
# Columns and labels:
# [1] = qHTS assay to identify small molecule antagonists of the thyroid receptor (TR) signaling pathway - cell viability counter screen (AID 743064); further: nearly all actives have a fitted effect of over 50% in size
# Procedure, shortened: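 Counter screen for cytotoxicity: compound plus T3 (1 nM final) on GH3.TRE-Luc cells, 23.5 h at 37 °C, then fluorescence viability readout with CellTiter-Fluor.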
# [2] = qHTS assay to identify small molecule antagonists of the thyroid receptor (TR) signaling pathway (AID 743065); further: series mostly up to about 70 µM; nearly all actives have a fitted effect of over 55% in size
# Procedure, shortened: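 GH3.TRE-Luc rat pituitary cells (two TREs driving luciferase) were dosed with compound, then stimulated with 1 nM T3 (final) for 23.5 h at 37 C. ONE-Glo luminescence was the read-out, with CellTiter-Fluor fluorescence as the cytotoxicity counter-screen.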
# [3] = tested on: thyroid hormone receptor (rat, GH3 cells); assay: qHTS assay to identify small molecule agonists of the thyroid receptor (TR) signaling pathway (AID 743066; calls by dose curve; further: potency means the concentration at half of the fitted maximal effect)
# [4] = biological target: Estrogen receptor (Homo sapiens) (UniProt P03372); assay: qHTS assay to identify small molecule antagonists of the estrogen receptor alpha (ER-alpha) signaling pathway (AID 743069; active means well fitted curve in the direction sought with a large enough effect in the signal ratio in the repeat runs, not every such curve was filed as active; the % refers to the signal ratio)
# Procedure, shortened: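 Beta-lactamase FRET fluorescence is read after 2 hr at room temperature with LiveBLAzer B/G substrate. Before that, ER-alpha-bla HEK293 cells sit 4 hr after plating, then receive compound plus 17beta-estradiol and incubate 18 hr at 37C.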
# [5] = qHTS assay to identify small molecule antagonists of the estrogen receptor alpha (ER-alpha) signaling pathway - cell viability counter screen (AID 743074; calls by dose curve;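 further: HEK293 cells carrying ER-alpha-UAS-bla reporter stimulated with 17beta-estradiol; nearly all actives have a fitted effect of over 45% in size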)
# [6] = biological target: Estrogen receptor (Homo sapiens) (UniProt P03372); assay: qHTS assay to identify small molecule agonists of the estrogen receptor alpha (ER-alpha) signaling pathway (AID 743075; calls by dose curve;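 further: HEK293 GripTite cells with ER-alpha and UAS-driven beta-lactamase reporter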)
# [7] = biological target: Estrogen receptor (Homo sapiens) (UniProt P03372); assay: qHTS assay to identify small molecule agonists of the estrogen receptor alpha (ER-alpha) signaling pathway using the BG1 cell line (AID 743079); further: nearly all actives have a fitted effect of over 20% in size
# [8] = qHTS assay to identify small molecule antagonists of the estrogen receptor alpha (ER-alpha) signaling pathway using the BG1 cell line (AID 743080; calls by dose curve;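 further: BG1 cells stimulated with 17beta-estradiol alongside compound; series mostly up to about 70 µM; nearly all actives have a fitted effect of over 25% in size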)
# Procedure, shortened: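 BG1-Luc-4E2 cells (endogenous full-length ER-alpha, 4xERE luciferase) hormone-starved 5 days in charcoal-stripped FBS, plated 4,000/well for 24 h, then compound plus 17beta-estradiol for 21.5 h at 37 C; ONE-Glo luminescence read.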
# [9] = qHTS assay to identify small molecule antagonists of the estrogen receptor alpha (ER-alpha) signaling pathway using the BG1 cell line - cell viability counter screen (AID 743081);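 further: compound given together with 17beta-estradiol as the ER stimulus; series mostly up to about 70 µM; nearly all actives have a fitted effect of over 45% in size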
# [10] = biological target: Aromatase (Homo sapiens) (UniProt P11511); assay: qHTS assay to identify aromatase inhibitors (AID 743083); further: series mostly up to about 70 µM; nearly all actives have a fitted effect of over 55% in size
# [11] = qHTS assay to identify aromatase inhibitors - cell viability counter screen (AID 743084);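 further: cells stimulated with testosterone during compound exposure; nearly all actives have a fitted effect of over 55% in size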
# [12] = biological target: Aryl hydrocarbon receptor (Homo sapiens) (UniProt P35869); assay: qHTS assay to identify small molecule that activate the aryl hydrocarbon receptor (AhR) signaling pathway (AID 743085); further: nearly all actives have a fitted effect of over 15% in size; further: potency means the concentration at half of the fitted maximal effect;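 on activation: HG2L7.5c1 human HepG2 liver cells with stably integrated DRE-driven firefly reporter; series mostly up to about 70 µM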
# Procedure, shortened: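 Measured in HG2L7.5c1 cells: CellTiter-Fluor signal (30 min incubation, 37C) for viability, then luciferase luminescence (30 min, room temperature). Compound contact time was 24 h at 37C, following a 5 h pre-incubation.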
# [13] = qHTS assay to identify small molecule that activate the aryl hydrocarbon receptor (AhR) signaling pathway - cell viability counter screen (AID 743086);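 further: HepG2 liver cells carrying the AhR DRE luciferase reporter; series mostly up to about 70 µM; nearly all actives have a fitted effect of over 45% in size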
# Procedure, shortened: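 HepG2-AhR-luc (HG2L7.5c1) cells, 4000/well, treated 24 h at 37 C with compound; viability measured as CellTiter-Fluor fluorescence after 30 min in the same wells as the luciferase read.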
# [14] = biological target: Peroxisome proliferator-activated receptor gamma (Homo sapiens) (UniProt P37231); assay: qHTS assay to identify small molecule agonists of the peroxisome proliferator-activated receptor gamma (PPARg) signaling pathway (AID 743094; active means well fitted activation curve with a large enough effect in the signal ratio in the repeat runs, not every such curve was filed as active; the % refers to the signal ratio)
# Procedure, shortened: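 HEK293H PPARg-bla cells, 5 h settle at 37C/5% CO2; compound (DMSO) 17 h, 37C; B/G FRET substrate 1 h RT; fluorescence intensity read-out. qHTS format.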
# [15] = biological target: Peroxisome proliferator-activated receptor gamma (Homo sapiens) (UniProt P37231); assay: qHTS assay to identify small molecule antagonists of the peroxisome proliferator-activated receptor gamma (PPARg) signaling pathway (AID 743191; calls by dose curve; further: series mostly up to about 63 µM; nearly all actives have a fitted effect of over 30% in size)
# Procedure, shortened: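 GeneBLAzer PPARg UAS-bla HEK293H cells, 5 h post-plating, exposed to compounds 17 h at 37C. LiveBLAzer B/G FRET substrate added for 1 h at room temperature; beta-lactamase reporter read by fluorescence intensity.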
# [16] = qHTS assay to identify small molecule antagonists of the peroxisome proliferator-activated receptor gamma (PPARg) signaling pathway - cell viability counter screen (AID 743194); further: nearly all actives have a fitted effect of over 55% in size
# Procedure, shortened: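 Cytotoxicity counter screen in PPARg-bla HEK293H cells, same wells as reporter assay. Compounds plus 50 nM rosiglitazone (final) for 17 h at 37 C, then viability read by CellTiter-Glo luminescence.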
# [17] = qHTS assay for small molecule agonists of the antioxidant response element (ARE) signaling pathway (AID 743202; active means well fitted activation curve with a large enough effect in the signal ratio in the repeat runs, not every such curve was filed as active; the % refers to the signal ratio)
# Procedure, shortened: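 HepG2 ARE-bla reporter line, 2,000 cells/well; 5 h preincubation 37 C/5% CO2; compound (DMSO) 16 h 37 C; B/G FRET substrate 2 h RT; fluorescence intensity.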
# [18] = qHTS assay for small molecule activators of the heat shock response signaling pathway - cell viability counter screen (AID 743209); further: nearly all actives have a fitted effect of over 50% in size
# Procedure, shortened: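 HSE-bla HeLa; 1500 cells/well; overnight 37 C, 5% CO2; compound 5 h 37 C; LiveBLAzer B/G substrate 2.5 h RT; CellTiter-Glo 30 min RT; luminescence.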
# [19] = qHTS assay for small molecule activators of the heat shock response signaling pathway (AID 743210; active means well fitted activation curve with a large enough effect in the signal ratio in the repeat runs, with a control signal flat, not every such curve was filed as active; the % refers to the signal ratio;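 further: HeLa cells with beta-lactamase reporter driven by heat shock elements; series mostly up to about 63 µM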)
# Procedure, shortened: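 Beta-lactamase reporter read-out: FRET substrate fluorescence after 2.5 h at RT, following 5 h compound treatment at 37 C of HeLa cells carrying HSE-driven bla reporter; quantitative HTS format.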
# [20] = qHTS assay for small molecule agonists of the antioxidant response element (ARE) signaling pathway - cell viability counter screen (AID 743203; calls by dose curve; further: nearly all actives have a fitted effect of over 55% in size)
# Procedure, shortened: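 Luminescence read-out (CellTiter-Glo, 30 min at room temperature) measured cell viability in the same wells as the ARE beta-lactamase reporter. HepG2 ARE-bla cells were treated with compounds for 16 hrs at 37C/5% CO2.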
# Sequence of Aromatase (Homo sapiens) (P11511 whole entry, looked up): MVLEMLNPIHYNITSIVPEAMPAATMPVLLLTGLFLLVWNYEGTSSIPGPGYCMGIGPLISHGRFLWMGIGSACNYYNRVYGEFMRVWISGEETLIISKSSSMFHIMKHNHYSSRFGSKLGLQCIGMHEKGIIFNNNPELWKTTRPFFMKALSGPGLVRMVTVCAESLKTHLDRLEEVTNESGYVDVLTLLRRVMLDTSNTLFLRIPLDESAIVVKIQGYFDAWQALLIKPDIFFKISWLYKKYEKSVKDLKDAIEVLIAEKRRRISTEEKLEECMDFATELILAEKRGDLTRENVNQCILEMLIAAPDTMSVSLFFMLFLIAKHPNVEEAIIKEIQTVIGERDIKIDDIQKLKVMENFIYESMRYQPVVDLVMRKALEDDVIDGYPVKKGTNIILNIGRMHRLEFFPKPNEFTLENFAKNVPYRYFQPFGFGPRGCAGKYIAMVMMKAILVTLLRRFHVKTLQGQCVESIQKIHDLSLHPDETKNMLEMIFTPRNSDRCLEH
# Sequence of Aryl hydrocarbon receptor (Homo sapiens) (P35869 whole entry, looked up): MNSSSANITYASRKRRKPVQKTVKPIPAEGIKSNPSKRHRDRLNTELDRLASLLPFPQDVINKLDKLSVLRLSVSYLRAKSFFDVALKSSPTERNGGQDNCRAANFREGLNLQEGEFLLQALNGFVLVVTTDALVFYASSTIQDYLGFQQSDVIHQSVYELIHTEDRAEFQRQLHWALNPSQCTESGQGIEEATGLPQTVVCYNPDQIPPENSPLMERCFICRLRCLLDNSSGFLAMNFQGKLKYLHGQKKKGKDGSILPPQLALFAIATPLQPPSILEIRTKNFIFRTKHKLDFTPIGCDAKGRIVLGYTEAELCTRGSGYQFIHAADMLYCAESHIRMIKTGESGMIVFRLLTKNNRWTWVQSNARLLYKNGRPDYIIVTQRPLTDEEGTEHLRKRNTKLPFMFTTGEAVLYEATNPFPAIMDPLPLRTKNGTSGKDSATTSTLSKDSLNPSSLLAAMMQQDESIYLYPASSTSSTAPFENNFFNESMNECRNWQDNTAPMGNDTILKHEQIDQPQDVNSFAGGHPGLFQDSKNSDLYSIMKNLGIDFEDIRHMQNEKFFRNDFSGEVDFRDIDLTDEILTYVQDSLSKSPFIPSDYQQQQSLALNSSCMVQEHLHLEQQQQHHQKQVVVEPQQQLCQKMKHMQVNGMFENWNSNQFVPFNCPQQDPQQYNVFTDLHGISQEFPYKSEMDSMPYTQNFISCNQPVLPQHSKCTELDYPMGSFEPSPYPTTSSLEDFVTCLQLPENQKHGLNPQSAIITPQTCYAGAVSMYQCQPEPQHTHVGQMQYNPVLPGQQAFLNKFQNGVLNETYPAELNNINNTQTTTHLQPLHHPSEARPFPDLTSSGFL
# Sequence of Estrogen receptor (Homo sapiens) (P03372 whole entry, looked up): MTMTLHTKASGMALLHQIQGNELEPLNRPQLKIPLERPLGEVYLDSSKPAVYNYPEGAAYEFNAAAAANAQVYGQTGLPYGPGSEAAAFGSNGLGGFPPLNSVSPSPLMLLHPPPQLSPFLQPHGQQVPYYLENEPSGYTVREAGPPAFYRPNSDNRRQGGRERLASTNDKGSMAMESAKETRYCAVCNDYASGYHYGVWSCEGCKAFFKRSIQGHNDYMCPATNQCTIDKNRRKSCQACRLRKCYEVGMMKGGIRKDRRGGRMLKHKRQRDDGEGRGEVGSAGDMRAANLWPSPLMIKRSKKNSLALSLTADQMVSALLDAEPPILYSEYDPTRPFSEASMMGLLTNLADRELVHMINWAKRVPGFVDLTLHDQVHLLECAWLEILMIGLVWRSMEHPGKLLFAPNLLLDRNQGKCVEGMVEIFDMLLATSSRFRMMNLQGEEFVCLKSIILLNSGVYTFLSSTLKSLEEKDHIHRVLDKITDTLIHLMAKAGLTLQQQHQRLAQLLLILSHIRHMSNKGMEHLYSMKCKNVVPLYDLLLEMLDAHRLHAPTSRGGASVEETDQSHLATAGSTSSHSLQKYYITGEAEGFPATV
# Sequence of Peroxisome proliferator-activated receptor gamma (Homo sapiens) (P37231 whole entry, looked up): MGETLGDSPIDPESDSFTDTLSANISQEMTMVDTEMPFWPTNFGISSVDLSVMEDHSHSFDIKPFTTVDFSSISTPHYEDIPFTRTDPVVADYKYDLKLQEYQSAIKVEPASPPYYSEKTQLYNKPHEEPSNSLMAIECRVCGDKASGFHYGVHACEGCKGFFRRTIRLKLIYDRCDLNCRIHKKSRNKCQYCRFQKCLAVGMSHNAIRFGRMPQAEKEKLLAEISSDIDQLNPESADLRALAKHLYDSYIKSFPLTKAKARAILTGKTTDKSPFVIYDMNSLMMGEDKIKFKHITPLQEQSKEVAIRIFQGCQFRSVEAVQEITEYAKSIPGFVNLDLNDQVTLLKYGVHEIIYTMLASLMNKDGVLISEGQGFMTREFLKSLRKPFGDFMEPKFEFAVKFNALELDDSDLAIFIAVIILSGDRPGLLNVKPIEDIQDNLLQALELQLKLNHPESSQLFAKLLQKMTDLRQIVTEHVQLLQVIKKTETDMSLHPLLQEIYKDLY
SMILES,Potency [1],Potency [2],Potency [3],Potency [4],Potency [5],Potency [6],Potency [7],Potency [8],Potency [9],Potency [10],Potency [11],Potency [12],Potency [13],outcome [14],Potency [15],Potency [16],Potency [17],Potency [18],Potency [19],Potency [20]
CC(C)C(=O)OCCOc1ccccc1,inactive,inactive,inactive,inactive,inactive,inactive,inactive,inactive,inactive,inactive,inactive,inactive,inactive,inactive,inactive,inactive,inactive,inactive,inactive,–
Cc1ccc(N(CCO)CCO)cc1,inactive,inactive,inactive,inactive,inactive,inactive,inactive,inactive,inactive,inactive,inactive,inactive,inactive,inactive,inactive,inactive,–,inactive,inactive,inactive
CCCCCCCCCCCCCCCC(=O)OCC,inactive,inactive,inactive,inactive,inactive,inactive,inactive,inactive,inactive,inactive,inactive,inactive,inactive,inactive,inactive,inactive,–,inactive,inactive,inactive
Cc1cccc2sc(N)nc12,inactive,inactive,inactive,inactive,inactive,inactive,inactive,inactive,inactive,inactive,inactive,27.6 µM (active),inactive,inactive,–,inactive,–,–,inactive,inactive
ClC1=C(Cl)C1(Cl)Cl,inactive,inactive,inactive,inactive,inactive,inactive,inactive,inactive,inactive,inactive,inactive,inactive,inactive,inactive,–,inactive,–,inactive,inactive,inactive
CC(=O)NNC(C)=O,inactive,inactive,inactive,inactive,inactive,inactive,inactive,inactive,inactive,inactive,inactive,inactive,inactive,–,–,inactive,inactive,inactive,–,inactive
CC1CCCC(=O)C1=O (stereo not given),inactive,inactive,inactive,inactive,inactive,inactive,inactive,inactive,inactive,inactive,inactive,inactive,inactive,inactive,inactive,inactive,inactive,inactive,inactive,inactive
CCC(CO)(CO)[N+](=O)[O-],inactive,inactive,inactive,inactive,inactive,inactive,inactive,inactive,inactive,inactive,inactive,inactive,inactive,inactive,inactive,inactive,inactive,inactive,inactive,inactive
O=C(O)CO,inactive,inactive,inactive,inactive,inactive,inactive,inactive,inactive,inactive,inactive,inactive,inactive,inactive,inactive,inactive,inactive,–,inactive,inactive,–
CC(=O)OCCC(C)CC(C)(C)C (stereo not given),inactive,inactive,24.3 µM (active),inactive,inactive,inactive,inactive,inactive,inactive,inactive,inactive,inactive,inactive,inactive,inactive,inactive,inactive,inactive,inactive,inactive
CC1CCc2nccnc21 (stereo not given),inactive,inactive,inactive,inactive,inactive,inactive,inactive,inactive,inactive,inactive,inactive,inactive,inactive,inactive,–,inactive,inactive,inactive,inactive,inactive
OCC(CO)n1cnc(-c2ccc(F)cc2)c1-c1ccnc(Oc2ccccc2)n1,inactive,inactive,inactive,inactive,inactive,inactive,inactive,inactive,inactive,inactive,inactive,inactive,inactive,inactive,inactive,inactive,–,inactive,inactive,inactive
COC(C)(C)OC,inactive,inactive,inactive,inactive,inactive,inactive,inactive,inactive,inactive,inactive,inactive,inactive,inactive,inactive,–,inactive,inactive,–,inactive,–
[Cl][Nd]([Cl])[Cl],inactive,inactive,inactive,inactive,inactive,inactive,inactive,inactive,inactive,inactive,inactive,inactive,inactive,inactive,–,inactive,–,inactive,inactive,inactive
O=C(O)c1cccc(C[C@@H]2COc3ccc(OCc4nc5cc(F)ccc5s4)cc3[C@@H]2O)c1,inactive,inactive,inactive,inactive,inactive,inactive,inactive,inactive,inactive,inactive,inactive,inactive,inactive,–,–,–,–,inactive,inactive,–
